Shown are actives, neighbours in structure and some others; about 0.5% of the full set was active somewhere.
E coli growth-1: counter-screen for AddAB inhibitors: E. coli growth inhibition; E. coli V3065 growth, OD600 absorbance, 18 h; inhibition, % at 11.9 µM; 330,000 compounds, 0.27% hits; AID 449728;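 active = inhibition above the campaign's mean inhibition across all tested compounds plus 3 SD, cut at about 9.9% in these data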;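 also: uninfected addAB+ strain grown without phage in ampicillin broth; 0% = DMSO wells and 100% = ciprofloxacin 0.95 µg/ml wells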
phage Ecoli inh: E. coli growth loss with phage present | growth absorbance | inhibition, % at 11.9 µM | 360,000 compounds, 0.26% hits; in the data active = inhibition above about 11%
E coli growth-2: E. coli growth inhibition; Escherichia coli growth, OD600, 23 h; hits give low values; OD600 absorbance (no concentration beside the values); 330,000 compounds, 0.21% hits; AID 1053175;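 active = OD600 absorbance below the run mean of sample wells minus 3.6 SD, in any replicate, cut at about 0.56 in these data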
AddAB inh: less growth of phage-infected E. coli with AddAB; AID 435030; E. coli expressing H. pylori AddAB, absorbance growth; 330,000 compounds, 0.29% hits; inhibition, % at 11.9 µM; in the data active = inhibition above about 12%;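 also: 0% = vehicle wells of infected cells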
Tat export inh: inhibitors of E. coli Tat protein transport; 340,000 compounds, 0.036% hits; AID 488895; inhibition, % at 10 µM; E. coli MC4100 TorA-mCherry Tat export, fluorescence;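 active = mean replicate inhibition at least 50% and at least half of replicates individually reaching 50%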;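 also: exported cargo escapes ClpAP degradation while cytoplasmic cargo is degraded and loses fluorescence; 0% = median of neutral control wells and 100% = median of NaSCN control wells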
AddAB conf: confirmation screen: growth loss of phage-infected E. coli expressing H. pylori AddAB | shares compounds with AddAB inh | E. coli V3065 expressing H. pylori AddAB, T4 phage, OD; T4 phage with gene 2 nonsense mutations | inhibition, % at 11.9 µM | 880 compounds, 64% hits | AID 488942;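 active = mean inhibition above a set limit taken from the earlier primary screen, cut at about 13% in these data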;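 also: higher means less bacterial growth since AddAB block lets phage replicate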
RecBCD counter: reduces growth of phage-infected RecBCD+ E. coli, AddAB inhibitor counter-screen; shares compounds with AddAB inh; E. coli V66 + mutant T4 phage, OD growth; inhibition, % at 11.9 µM; 880 compounds, 73% hits;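 active = mean inhibition above the mean of solvent-only control wells plus 3 SD, cut at about 4% in these data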;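 also: optical density read after an 18 h incubation at 37 °C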
bact viab count: reduces bacterial viability, AddAB inhibitor counter-screen; shares compounds with AddAB inh; absorbance (AddAB counterscreen); inhibition, % at 11.9 µM; 880 compounds, 35% hits; AID 488956; in the data active = inhibition above about 25%
* hit, by the source's call; i = inactive; . = not tested or not shown.

SMILES	E coli growth-1	phage Ecoli inh	E coli growth-2	AddAB inh	Tat export inh	AddAB conf	RecBCD counter	bact viab count
O=C(Nc1ccc([N+](=O)[O-])cc1)Nc1ccc(OC(F)F)c(Cl)c1	14.7*	12.9*	0.288*	14.9*	-7.9	15.2*	17.0*	10.9
NC(N)=NN=Cc1ccc(OCc2ccccc2)c(OCc2ccccc2)c1	.	.	0.069*	.	.	.	.	.
COc1ccc(-c2c(C)n([O-])c(C)c(C)[n+]2=O)cc1OC	0.4	-1.3	0.693	1.2	4.3	.	.	.
CCCCn1c(=O)[nH]c2ccccc21	7.4	2.1	0.691	13.9*	-7.1	-3.2	0.3	-2.6
O=C(Cn1ccccc1=S)c1ccc(Cl)c(Cl)c1	3.0	3.1	0.624	7.7	.	.	.	.
CCOC(=O)C1=C(C)NC(=O)NC1c1ccc([N+](=O)[O-])o1 (configuration not stated)	-1.8	1.1	0.693	-1.5	0.9	.	.	.
COc1cccc(/C=N\NC(=O)c2ccc(Cn3cc(Br)c([N+](=O)[O-])n3)o2)c1O	9.9*	10.1	.	16.4*	-3.7	30.7*	7.1*	20.2
CCCc1[nH]nc2c1C1(C(=O)N(CC)c3ccccc31)C(C#N)=C(N)O2 (configuration not stated)	25.8*	.	0.697	16.5*	-4.6	-4.1	-0.9	-4.0
CCCCOC1NC(=O)NC(=O)C1(F)C(=O)OCC (configuration not stated)	.	6.1	.	.	.	.	.	.
CC(=O)OC1C(=O)[C@@]2(C)C(O)CC3OC[C@@]3(OC(C)=O)C2C(OC(=O)c2ccccc2)[C@]2(O)CC(OC(=O)C(O)C(NC(=O)c3ccccc3)c3ccccc3)C(C)=C1C2(C)C (some centres not stated)	.	.	0.682	.	.	.	.	.
CCn1cc(C(=O)O)c(=O)c2cc(F)c(NN=Cc3ccccc3[N+](=O)[O-])cc21	.	.	0.704	.	.	.	.	.
O=C(C=Cc1cccc(Cl)c1)OCc1cn2cc(Cl)ccc2n1	.	.	0.732	.	.	.	.	.
COc1ccccc1CNC(=O)c1cc(S(=O)(=O)N2CCCC2)cn1C	99.2*	3.6	0.714	100.2*	-2.7	-3.3	0.2	-2.1
O=C(O)c1ccc(N/N=C/C=C/c2ccc([N+](=O)[O-])o2)cc1	8.5	8.1	.	14.0*	0.7	30.9*	3.6	8.8
COc1ccc(C2=CC(=O)CC(c3ccc(OC)cc3)C2)cc1 (configuration not stated)	10.4*	2.1	.	15.8*	-0.4	-4.0	0.6	-2.3
O=C(CN1C(=O)S/C(=C\c2ccc(Cl)cc2)C1=O)NNC(=O)c1ccccc1O	6.1	8.8	0.684	15.8*	-2.7	8.8	5.5*	9.2
CCC(=O)NC(c1ccccc1OC)c1ccc2cccnc2c1O (configuration not stated)	24.4*	.	0.66	28.5*	-8.2	17.8*	22.7*	15.1
CCCCCCCCCCn1ccc(=N)cc1	8.7	7.9	0.448*	14.2*	-8.1	6.1	4.3*	6.0
COc1ccc(C(C)=N/N=C2/NC(=O)CC(C(=O)O)S2)cc1F (configuration not stated)	.	.	0.68	.	.	.	.	.
CCN1/C(=C/C=C/c2sc3ccccc3[n+]2CC)Sc2ccccc21	9.3	.	.	12.6*	i	61.4*	9.1*	14.2
CCOC1OC(C(=O)NC2CC2)=CC(c2ccc(Br)cc2)C1CCCO (configuration not stated)	.	.	0.691	.	.	.	.	.
O=C(Nc1cccc(NC(=O)c2ccc([N+](=O)[O-])o2)c1)c1ccco1	17.2*	10.0	0.46*	24.1*	-30.4	98.6*	10.0*	30.2*
CCN1C(=O)C2C(c3ccc(C)cc3)N3C(=O)N(c4ccccc4)C(=O)[C@@]3(Cc3ccccc3)C2C1=O (some centres not stated)	.	.	0.647	.	.	.	.	.
CCn1cc(C(=O)O)c(=O)c2cnc(N3CCN(C(=S)Nc4ccccc4C(F)(F)F)CC3)nc21	94.5*	5.9	0.536	98.0*	3.3	48.7*	2.1	23.1
CCn1cc(C(=O)O)c(=O)c2cnc(N3CCN(C(=S)Nc4ccccc4)CC3)nc21	49.7*	1.4	0.444*	98.0*	-2.7	4.9	0.9	1.2
CCOC(=O)N1CCN(Cc2ccc(O)c3ncccc23)CC1	3.4	7.5	0.75	2.0	.	.	.	.
CC(=O)Oc1cc2cccc(OC(C)=O)c(=O)c2c(OC(C)=O)c1OC(C)=O	13.7*	.	0.644	18.0*	0.1	25.2*	19.4*	14.6

Source: PubChem
